Test results: ChEMBL document CHEMBL4513216, “Probing the Open Global Health Chemical Diversity Library for Multistage-Active Starting Points for Next-Generation Antimalarials” (ACS Infect Dis, 2020)
The campaign covered roughly 69,000 compounds. About 8,600 (12%) showed an effect of 50% or more. The full list was thinned out, with strong results kept by preference.

These compounds were tested on Plasmodium berghei (assay: Screen against P. berghei liver stage (PbLuc), transformed with Luciferase, at 10uM). Details: tested at 10 uM.
Assay type: functional, HepG2

Q: For `CSc1nc2ccsc2c(=O)n1CC(=O)N(C)c1ccccc1`, which INHIBITION is on record?
A: 36.8%

Q: `O=C(O)COc1ccc(CN2CCCC(Cc3cccnc3)C2)cc1` (centres undefined) was tested. Which INHIBITION did it give?
A: 1.62%

Q: Which INHIBITION does the source give for `Cc1nc(CN2CCC3(CC2)CC(c2cccnc2)C(=O)N3C)cs1` (centres undefined) here?
A: 34.5%

Q: How did the INHIBITION turn out when `Cn1ncc2c1CCCN(C(=O)C1CCCC1)C2` was run?
A: 22.75%

Q: Which INHIBITION does the source give for `COc1cccc(NC(=O)NCc2cnn(C)c2)c1` here?
A: 13%

Q: `Cc1ncc(-c2ccnc(SCCN)n2)c(-c2ccco2)n1` was tested. Which INHIBITION did it give?
A: 42.6%

Q: Which INHIBITION does the source give for `COc1nn(C)cc1C(=O)N1CCC(c2nnc(-c3ccsc3)o2)CC1` here?
A: 43.3%

Q: Which INHIBITION does the source give for `c1cnc(-c2noc(C3CN(Cc4ccsc4)C3)n2)cn1` here?
A: 28.3%

Q: For `Cc1cnc(C(=O)N2CCC3(CCN(Cc4ccccn4)C3=O)C2)cn1` (centres undefined), which INHIBITION is on record?
A: -39.2%

Q: Which INHIBITION does the source give for `CC(C)c1nc2n(n1)CC(NCc1nnc(C3CC3)o1)CC2` (centres undefined) here?
A: -2.53%

Q: Which INHIBITION does the source give for `Cc1nccn1CCN1C(=O)CC2(CCCC2)CC1=O` here?
A: 56%

Q: For `Cc1ccccc1CN(C)C(=O)CCc1nc(-c2nnc[nH]2)no1`, which INHIBITION is on record?
A: 13.7%

Q: For `COc1ccc(C(=O)C2CCCN(c3cc(C#N)ccn3)C2)cc1F` (centres undefined), which INHIBITION is on record?
A: 63%

Q: How did the INHIBITION turn out when `COc1cccc(CN2CCN(c3noc(C(C)C)n3)CC2)c1F` was run?
A: -21.8%

Q: With `COc1cccc(-n2nnc(C(=O)N3CCCC3)c2C)c1` as the compound, how does the INHIBITION read?
A: 2.26%

Q: How did the INHIBITION turn out when `COc1ccc2cc(C3CN(C(=O)COC(C)C)CCO3)ccc2c1` (centres undefined) was run?
A: 69.15%

Q: How did the INHIBITION turn out when `CSC1=Nc2c(cnn2-c2ccccc2)C2=NCCCN12` was run?
A: 73.9%

Q: `COC1COC2(CCN(Cc3ccccc3C)CC2)C1` (centres undefined) was tested. Which INHIBITION did it give?
A: 37.1%

Q: Which INHIBITION does the source give for `COCc1noc(-c2ccc(N3CCCC3c3ccc(F)cc3)nc2)n1` (centres undefined) here?
A: 18.5%

Q: How did the INHIBITION turn out when `Cc1ccc(CN2CC[C@H]3OCC[C@@H](C(=O)N4CCCCO4)[C@@H]3C2)o1` was run?
A: 61.5%

Q: For `CC(C)(C)NC(=O)CCn1ncc2c(Cl)cccc21`, which INHIBITION is on record?
A: 47.4%

Q: `O=C(Cc1nc(-c2ccncc2)n[nH]1)NCCCN1CCOCC1` was tested. Which INHIBITION did it give?
A: 66.3%

Q: Which INHIBITION does the source give for `O=C(CN1CCCC1Cn1cncn1)NCC1(c2ccccc2)CC1` (centres undefined) here?
A: 89.1%

Q: For `CN(Cc1csc(-c2ccccc2)n1)Cc1ncccc1C(=O)O`, which INHIBITION is on record?
A: 25.5%

Q: For `Cc1ncc(C(=O)N2CCOC(C(=O)N3CCCCCC3)C2)c(C)n1` (centres undefined), which INHIBITION is on record?
A: 35.1%

Q: Which INHIBITION does the source give for `Cc1cc(N2CCc3c(ncn3C)C2)n2nc(C(F)(F)F)nc2n1` here?
A: 20%

Q: How did the INHIBITION turn out when `CCS(=O)(=O)N1CCC2(CN(c3cccc(C)n3)C2)C1` was run?
A: 18.5%

Q: For `COc1ccc(N2CCN(CC(O)c3cc(C)ccc3C)CC2)cc1` (centres undefined), which INHIBITION is on record?
A: 69.8%

Q: Which INHIBITION does the source give for `CC(C)Sc1ncccc1C(=O)NCc1ccc(CS(C)(=O)=O)cc1` here?
A: 14.4%

Q: `O=C(O)c1ccccc1-n1cnc(CN2CCCCCC2)c1` was tested. Which INHIBITION did it give?
A: 14.6%

Q: With `CCc1nc(CN(C)C2CCN(CC(=O)N3CCOCC3)C2)no1` (centres undefined) as the compound, how does the INHIBITION read?
A: 22.3%

Q: With `CC1=N[C@@]2(CC[C@@H]3CN(Cc4ccccc4C)C[C@@H]32)C(=O)N1CC1CC1` as the compound, how does the INHIBITION read?
A: 28.4%

Q: How did the INHIBITION turn out when `O=C(CCc1ccncc1)N1CCc2cc(Cl)cc(Cl)c2C1` was run?
A: 49.7%

Q: For `Cc1noc(C(C)C)c1C(=O)NS(=O)(=O)c1ccc2c(c1)OCCCO2`, which INHIBITION is on record?
A: 7.9%

Q: For `Cc1ccc(C(=O)N2CCN(CCCSCC#N)CC2)cc1F`, which INHIBITION is on record?
A: 5.41%

Q: With `Nc1cc2c(nn1)CCN(C(=O)CCC1CCCCC1)C2` as the compound, how does the INHIBITION read?
A: 62.6%

Q: For `CC(=O)Nc1ccc(Oc2cc(C)nc(C3CCCNC3)c2)cc1` (centres undefined), which INHIBITION is on record?
A: 14.355%

Q: Which INHIBITION does the source give for `CN(C)[C@H]1CN(C(=O)CCc2cccc(F)c2)C[C@@H]1C1CC1` here?
A: 30.9%

Q: For `CNc1cccc(CC2COCCN(C(=O)c3cncs3)C2)n1` (centres undefined), which INHIBITION is on record?
A: 16.35%

Q: For `CC(C)c1nc(CNC(=O)c2ccc(C(C)N3CCCCC3)o2)cs1` (centres undefined), which INHIBITION is on record?
A: 42.2%

Q: With `COCC1CCN(c2cc(C3CN(C)CCO3)nc(C)n2)CC1` (centres undefined) as the compound, how does the INHIBITION read?
A: 23.9%

Q: For `CC(C)C(=O)N1CC[C@H]2N(C)CC[C@@]2(C(=O)N2CCCC2)CC1`, which INHIBITION is on record?
A: 3.81%

Q: Which INHIBITION does the source give for `CC(=O)N[C@H]1CN(S(=O)(=O)N(C)Cc2ccccc2)C[C@@H]1C1CC1` here?
A: 64.4%

Q: For `CN(Cc1ccc(F)cc1)CC1(O)CCN(C(=O)c2ccncc2)C1` (centres undefined), which INHIBITION is on record?
A: 27.8%

Q: `COCC1CC2(CCN(c3ccc(C)nn3)CC2)CN1C(C)C` (centres undefined) was tested. Which INHIBITION did it give?
A: 16.8%

Q: With `COCCC(=O)N1CC2(CCN(Cc3cccc(Cl)c3)CC2)C1` as the compound, how does the INHIBITION read?
A: 15.9%

Q: With `CNC(=O)[C@@H]1[C@@H](c2ccccc2)CN2CCN(Cc3cccs3)C[C@H]12` as the compound, how does the INHIBITION read?
A: 41.1%

Q: With `CN1CCC(N(C)CCC(=O)N2CCC(CCc3ccccc3)CC2)C1` (centres undefined) as the compound, how does the INHIBITION read?
A: 74.3%

Q: `CO[C@H]1CN(C(=O)c2ccccn2)[C@@H]2CCCO[C@H]12` was tested. Which INHIBITION did it give?
A: 36.4%

Q: Which INHIBITION does the source give for `Cc1nc[nH]c1-c1nccn1CCN1CCCOC1=O` here?
A: 39.6%

Q: For `COc1ccc(C)cc1CCNS(C)(=O)=O`, which INHIBITION is on record?
A: -18%

Q: For `CCN(c1ccc(C(=O)NCCN2CCOCC2)cc1)S(=O)(=O)CC`, which INHIBITION is on record?
A: 34.2%

Q: With `COCCn1cc2c(n1)C(CNC(=O)c1cc(C)[nH]c1C)OCC2` (centres undefined) as the compound, how does the INHIBITION read?
A: 23.6%

Q: For `CCN(CC)C(=O)c1ccc(-c2ccsc2)nc1C`, which INHIBITION is on record?
A: -6.53%

Q: For `CCc1nc(C2CCCN2C(=O)c2ccc(N3CCCC3)nn2)no1` (centres undefined), which INHIBITION is on record?
A: 23.5%

Q: For `COC(=O)COc1nc(C(C)C)no1`, which INHIBITION is on record?
A: 7.25%

Q: For `Cc1nnc(CN2C[C@H](NC(=O)CC3CCCC3)[C@@H](C3CC3)C2)s1`, which INHIBITION is on record?
A: 64.7%

Q: How did the INHIBITION turn out when `Cn1nnc(NCc2ccccc2OCc2ccc(Cl)cc2)n1` was run?
A: 4.07%

Q: `CCCn1nc2c(cc1=O)CN(Cc1c(C)noc1C)CC2` was tested. Which INHIBITION did it give?
A: 2.69%

Q: Which INHIBITION does the source give for `CC(C)(C)NC(=O)c1nn(C2CCS(=O)(=O)C2)c2c1CCCC2` (centres undefined) here?
A: 28.4%

Q: How did the INHIBITION turn out when `Cc1cccc(N2CCOC(C(=O)O)C2)c1` (centres undefined) was run?
A: 14.7%

Q: Which INHIBITION does the source give for `CC(OCCCNC(=O)c1cccnc1O)c1ccccc1` (centres undefined) here?
A: -21.2%

Q: How did the INHIBITION turn out when `Cc1cc(S(C)(=O)=O)c(C)c(S(=O)(=O)N2CCCC(C)C2)c1` (centres undefined) was run?
A: 63%

Q: Which INHIBITION does the source give for `Cc1nc(C2CCN(C(=O)c3ccnn3C)CC2)c2sccn12` here?
A: 15.9%

Q: `CSCCC(C)(O)CNS(=O)(=O)Cc1ccc(F)cc1` (centres undefined) was tested. Which INHIBITION did it give?
A: 44.9%

Q: `CC(C)n1c(=O)[nH]c2cn(-c3ccc(F)cc3)c(=O)n21` was tested. Which INHIBITION did it give?
A: 3.16%

Q: Which INHIBITION does the source give for `CC(=O)N1CCCC1c1ccc(C(=O)N2CCOCC2)s1` (centres undefined) here?
A: 21.7%

Q: How did the INHIBITION turn out when `Cc1noc2nc(C3CCN(CC4CCCCC4)CC3)cc(C(F)F)c12` was run?
A: 59%

Q: Which INHIBITION does the source give for `Cc1nn(C)c(N2CCOCC2)c1CNCc1ccc(C(C)O)cc1` (centres undefined) here?
A: 43.2%
